BRCA1 expr up – BRCA1 expression activation | Potency, µM (top dose mostly 46.1 µM), inactives show at the highest dose activation, most hits filed as activators | AID 624202 | MCF7-BRCA1-FFLuc reporter, luminescence, 48 h; response scale: scaled: vehicle 0%, 10 µM genistein 100% | actives 1.1% (n = 380,000); note: potency is the fitted concentration of half-maximal effect; nearly all actives have a fitted effect of over 80% in size
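Cells: MCF7-BRCA1-FFLuc, 2000/well. Exposure: 48 h, 37 °C, 5% CO2. Read: luminescence, 15 min post-substrate. Controls: genistein 10 microM (maximal activation), DMSO (neutral).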
ELG1 repair inh – ELG1-dependent DNA repair inhibition. actives 2.3% (n = 330,000). Potency, µM (series often up to 46.1 µM), inactives show at the highest dose activity change, negative = inhibition, most hits filed as inhibitors. HEK293T ELG1-luciferase reporter, luminescence, 16 h; DNA damage induced by 5-fluorouridine. AID 504467; note: potency is the fitted concentration of half-maximal effect; % is set by controls: 0 for no effect and ±100 for the full control effect; nearly all actives have a fitted effect of over 55% in size
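Overnight (16 hr) co-exposure of 2,000 cells/well to 5-fluorouridine and compound at 37 °C preceded detection. Luciferase was quantified via ONE-Glo luminescence; loss of signal denotes inhibition.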
Nrf2 activator – activates Nrf2 signaling. AREc32 ARE-luciferase reporter (MCF7-derived line), luminescence, 24 h. Potency, µM (titrated, usually from 46.1 µM), inactives show at the highest dose activation, hits mostly activators. actives 0.31% (n = 410,000); note: potency is the fitted concentration of half-maximal effect; % of control where 0% means no effect; nearly all actives have a fitted effect of over 65% in size
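Cells of the AREc32 ARE-luciferase line are plated in OPTI-MEM containing 5% FBS and left overnight at 37 deg C. Compounds are pinned in, incubation continues 24 hr, and firefly luciferase signal is then measured.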
IL-2 act – IL-2 activation; IL-2 activation reporter assay, cell-based qHTS; stimulated with anti-CD3/CD4/CD28 beads; in transgenic mouse T cells; activation, % (series mostly up to about 46 µM); actives 0.065% (n = 360,000); AID 652025; in the data active = activation above about 50%; inconclusive = mostly about 30% to 49%; note: 0% is about no effect
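Readout: EGFP and DsRed signals by fluorescent plate cytometry. Unstimulated transgenic mouse T cells received compound 60 min before antibody-bead stimulation, then incubated 18 h at 37 degrees C.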
* hit, by the source's call; ? = inconclusive; . = not tested or not shown; [ ] = another dose, or the depositor's remark. Most compounds without a hit are left out; they make up all but 3.1% or so of the library. Unless noted, calls come from the whole dose curve; as a rule, active = well fitted curve in the direction sought with a large enough effect; inconclusive = small, poorly fitted or top-dose-only effect, or another doubt; inactive = no such curve, though single readings can be large; an effect the other way counts as inactive or inconclusive.

SMILES	BRCA1 expr up	ELG1 repair inh	Nrf2 activator	IL-2 act
Cc1cccc2c1-c1sc(C(=O)Nc3ccccc3N3CCN(C)CC3)cc1CO2	-85%	21µM*	0%	-3
C=CCn1c(O)c(C=Nc2ccccc2)sc1=S	?	?	4%	0
Clc1ccccc1-c1nnc2sc(-c3ccncc3)nn12	0%	?	4%	0
Cc1ccc(OCc2nc(-c3ccc(C(=O)N4CCN(c5ccccc5F)CC4)cc3)oc2C)cc1	.	.	1%	.
Cc1nnc(SCc2cccc3ccccc23)s1	1.3µM*	?	6%	-1
Cc1cc(C(=O)OCC(N)=O)c(C)n1-c1ccccc1	33%	?	4%	0
Cc1ccc2c(CN3CCCCC3)cc(=O)oc2c1C	?	?	1%	4
COCCCNC(=O)C(C)n1c2ccccc2c2cnn(C)c(=O)c21 (stereo unspecified)	18%	.	4%	.
c1ccc(CSc2nc3ncccn3n2)cc1	2.5µM*	?	3%	1
Cc1c(C(=O)N2CCN(C(=O)c3ccccc3)CC2)oc2ccc(F)cc12	-5%	18µM*	0%	0
O=C(/C=C/c1cccs1)c1cc(Cl)ccc1O	-7%	0%	14µM*	1
COc1cccc(COc2ccc3c(C)cc(=O)oc3c2)c1	2.8µM*	?	3%	-7
CCN(CC)c1ccc(NC(=O)c2cccc(C)c2OC)c(C)c1	4.5µM*	?	0%	-4
C/C(=N\OCC(=O)Nc1ccccc1C(=O)O)c1cccs1	11µM*	2%	-1%	0
O=C(Nc1ccc2[nH]ncc2c1)c1ccccc1Cl	2.8µM*	?	-1%	-3
COc1cccc(CNC(=O)CCc2c(C)nc3c(c2C)c(=O)n(C)c(=O)n3C)c1	-3%	.	0%	.
CCn1c(C(=O)N2CCC(C(=O)N3CCN(c4ccccn4)CC3)CC2)cc2sccc21	-2%	13µM*	-1%	-1
COc1cc(/C=N/Nc2ncc(C(F)(F)F)cc2Cl)cc(OC)c1O	-24%	13µM*	6%	0
COc1cc(-c2nnc(-c3cccnc3)o2)cc(OC)c1OC	-26%	?	0%	3
Cc1ccc2c(=O)c(C(=O)NCc3cccs3)c[nH]c2c1	11µM*	?	0%	-2
COCCCNC(=O)c1ccc(-n2nc(C(F)(F)F)cc2-c2cccs2)cc1	-19%	?	0%	0
CN1/C(=C\C(=O)c2cncc(Br)c2)C(C)(C)c2ccccc21	-32%	16µM*	1%	-2
C=CCn1c(-c2ccc(N)cc2)nc2ccccc21	50%	?	3%	-3
CCNC(=O)C1(C)CCN(C(=O)c2ccc(-c3ccccc3)cc2)C1 (stereo unspecified)	10%	.	-2%	0
CN(C)c1ccc(/C=C(/C#N)C(=O)NCc2ccccc2)o1	10µM*	?	1%	83*
SMILES	BRCA1 expr up	ELG1 repair inh	Nrf2 activator	IL-2 act
COc1cccc(NC(=O)C2CCN(c3nnc(C)c4c(C)n(-c5ccccc5)nc34)CC2)c1	.	.	0%	.
CCCCC(=O)OCC(=O)c1[nH]c(C)c(C(=O)OCC)c1C	-17%	?	0%	-2
COC(=O)C(Cc1ccc(O)cc1)N1Cc2ccccc2C1=O (stereo unspecified)	10µM*	?	-1%	-1
Cc1cccc(C(=O)NC2CCCCCCC2)c1	?	?	0%	-2
COc1ccc(NC(=O)c2cc3ccccc3o/c2=N\NS(=O)(=O)c2ccc(C)cc2)cc1	5µM*	?	5%	2
Cc1cc[n+](C2=C([O-])c3ccccc3C(=O)/C2=N\S(=O)(=O)c2cccs2)cc1C	4%	23µM*	0%	2
CCOc1ccc(C2=C(C(=O)CC)Sc3nncn3N2C(=O)CC)cc1	.	.	0%	.
S=c1[nH]nc(-c2ccco2)n1/N=C/c1cccc(Cl)c1	5%	23%	13µM*	0
O=C(Nc1ccc(N2CCCC2)c(Cl)c1)c1ccco1	?	?	0%	-1
O=C(c1cnn2c1NC(c1ccco1)CC2C(F)(F)F)N1CCN(c2cccc(Cl)c2)CC1 (stereo unspecified)	-82%	10µM*	3%	0
COc1cc(C(=O)ON=C2C3CC4CC(C3)CC2C4)cc(OC)c1OC	-45%	23µM*	-1%	-2
CCOC(=O)c1[nH]c2ccc(Cl)cc2c1NC(=O)/C=C/c1ccc2c(c1)OCO2	-42%	-2%	0%	-1
COc1ccccc1NC(=O)COc1ccc(C(=O)NCc2ccccc2)cc1OC	-18%	26µM*	0%	0
Cc1ccc(Sc2cnn(-c3ccccc3)c(=O)c2Cl)cc1	-82%	-3%	5µM*	0
N#C/C(=C\c1ccco1)Sc1nc2ccccc2s1	9%	?	11µM*	-3
O=C(Nc1cccnc1)c1ccc2nc(-c3ccccc3)c(-c3ccccc3)nc2c1	-10%	23µM*	-1%	1
CCc1ccc(CNC(=O)C2CCN(S(=O)(=O)N3CCCCC3)CC2)cc1	1%	.	0%	-4
CC(C)CCOCc1nc2sc3c(c2c(=O)[nH]1)CCC(C)C3 (stereo unspecified)	13µM*	?	0%	1
COC(=O)c1ccc(N2CCCCC2)c(NC(=O)c2ccco2)c1	-30%	23µM*	0%	-1
COc1ccc(C(=O)/C=C/c2ccc(O)cc2)c(O)c1CC=C(C)C	-82%	-6%	24%	-4
Cc1nn2c(NCc3ccccn3)cc(C(C)(C)C)nc2c1-c1ccccc1	-58%	?	0%	0
CC(C)(C)OC(=O)N1CCC(NC(=O)c2nc[nH]c2C(=O)NC2CCN(C(=O)OC(C)(C)C)CC2)CC1	-41%	?	0%	0
O=C1C(=Cc2ccco2)CCCC1=Cc1ccco1	72%	.	3.2µM*	0
COc1cccc(-c2nn(C)c3sc(C(=O)N4CCN(c5ccccn5)CC4)cc23)c1	-87%	?	0%	-4
COc1ccc(/C=c2\[nH]c(=O)/c(=C/c3ccc(OC)c(OC)c3)[nH]c2=O)cc1OC	0%	.	.	.
CCOc1ccc(Nc2nc(N3CCCC3)nc(N3CCN(c4ccc(OC)cc4)CC3)n2)cc1	-19%	8%	-1%	-1
COC(=O)C(C(=O)OC)c1cc2c(cc1CNS(=O)(=O)c1ccc(C)cc1)OCO2	.	.	.	0
Cc1ccccc1CNC(=O)Cc1ccc(NC(=O)N2CCCCc3ccccc32)cc1	-8%	.	4%	.
